Assay outcomes (PubChem BioAssay)
The entries come from a sample that favours hits as a whole.
TbPYK inhibitor: blocks Trypanosoma brucei pyruvate kinase. Potency, µM (doses to about 76.8 µM), most hits filed as inhibitors. TbPYK enzyme, Kinase-Glo Plus ATP luminescence, 45 min. 410,000 compounds, 0.12% hits; also: nearly all actives have a fitted effect of over 50% in size
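Quantitative HTS: titrated library compounds versus trypanosomal pyruvate kinase in TEA buffer (pH 7.2) containing KCl, MgCl2, BSA and Tween-20. Reactions were initiated with ADP, 130 uM final. Kinase-Glo Plus luminescence was read after 45 min at RT.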
CHX counter: affects cycloheximide protein synthesis inhibition readout, counter-screen. cell reporter, cycloheximide protein synthesis inhibition counterscreen. max response, %. 300,000 compounds, 12% hits. AID 2314; in the data active = max response mostly above about 13%, no sharp cut-off; inactive = mostly below about 14%; also: read at 38.3 µM for the half of the compounds with a filed dose
Giardia FBPA inh: blocks Giardia fructose-bisphosphate aldolase activity | A8B2U2 | purified Giardia FBPA | Potency, µM (series often up to 59.6 µM), hits mostly inhibitors | 290,000 compounds, 0.71% hits; also: nearly all actives have a fitted effect of over 55% in size
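Giardia FBPA (40 nM reagent) was preincubated 10 min at RT with compound (up to 57.5 uM final), then substrate plus GAPDH/TPI/NAD/arsenate coupling system with diaphorase/resazurin was added; resorufin fluorescence (525/598 nm) was read after 20 min.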
LmPK inhibitor: inhibitors of Leishmania mexicana pyruvate kinase; Potency, µM (series often up to 57.5 µM), usual class: inhibitors; AID 1721; purified LmPK, Kinase-Glo ATP luminescence, 1 h; Q27686; 290,000 compounds, 0.37% hits
Target sequence (Q27686 whole entry, looked up): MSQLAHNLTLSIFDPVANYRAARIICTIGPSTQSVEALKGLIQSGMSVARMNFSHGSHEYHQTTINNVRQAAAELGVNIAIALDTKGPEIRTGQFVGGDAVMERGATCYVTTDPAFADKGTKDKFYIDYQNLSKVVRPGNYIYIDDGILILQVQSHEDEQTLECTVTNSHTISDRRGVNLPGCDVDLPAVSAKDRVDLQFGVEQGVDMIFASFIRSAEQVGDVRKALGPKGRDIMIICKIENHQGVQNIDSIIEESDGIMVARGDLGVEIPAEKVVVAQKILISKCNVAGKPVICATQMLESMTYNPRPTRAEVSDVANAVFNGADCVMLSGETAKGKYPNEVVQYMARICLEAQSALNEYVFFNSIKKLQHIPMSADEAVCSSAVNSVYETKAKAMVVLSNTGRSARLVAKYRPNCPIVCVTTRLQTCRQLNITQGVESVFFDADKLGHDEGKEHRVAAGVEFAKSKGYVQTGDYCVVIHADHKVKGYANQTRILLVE
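Purified LmPK (0.1 nM) with 0.5 mM PEP and 0.1 mM ADP in imidazole buffer pH 7.2 with MgCl2/KCl, 1 h at room temperature. ATP formed was read by luciferase luminescence and normalized to no-enzyme and uninhibited controls.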
Shiga inhibitor: Shiga toxin inhibition | 290,000 compounds, 9.2% hits | inhibition, % at 38.7 µM | AID 2315 | Vero cells, Shiga toxin protein synthesis inhibition reporter; in the data active = inhibition mostly above about 28%, no sharp cut-off; inactive = mostly below about 43%
Sm TGR block: S. mansoni TGR enzyme inhibition; Q962Y6; purified TGR, DTNB reduction, TNB absorbance 405 nm; Potency, µM (highest dose often 114 µM), hits mostly inhibitors; 360,000 compounds, 3% hits; AID 485364; also: nearly all actives have a fitted effect of over 60% in size
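Kinetic colorimetric format: TGR-catalysed, NADPH-driven DTNB reduction monitored via TNB absorbance. Enzyme dispensed at 20 nM; compound exposure 15 min at room temperature before reaction start.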
Each line names hits and unclear results; the compound was inactive in the other large screens. Unless noted, calls follow the shape of the dose curve; as a rule, active = well fitted curve in the direction sought with a large enough effect; inconclusive = small, poorly fitted or top-dose-only effect, or another doubt; inactive = no such curve, though single readings can be large; an effect the other way counts as inactive or inconclusive.

CS(=O)(=O)N1CCC2(CC1)CN(c1ccc(-c3ccccc3)cc1)C2	none (no result: CHX counter, LmPK inhibitor, Shiga inhibitor, Sm TGR block)
COc1ccc(NC(=O)CN2CCC(C)CC2)c([N+](=O)[O-])c1	CHX counter 21.9
O=C(Nc1nc(-c2ccccc2)cs1)c1cccc([N+](=O)[O-])c1	CHX counter 50, Shiga inhibitor 100 (no result: Giardia FBPA inh)
Cc1ccc2nc3c(c(Nc4ccc(C)c(C)c4)c2c1)CCC3	none (no result: CHX counter, Giardia FBPA inh, LmPK inhibitor, Shiga inhibitor)
COc1ccc2cc(-c3ccsc3)ncc2c1	Sm TGR block 40µM (no result: CHX counter, Giardia FBPA inh, LmPK inhibitor, Shiga inhibitor)
Cc1cc(C)c(NC(=O)CN(C)C(=O)C2CC(=O)N(c3cccc4ccccc34)C2)c(C)c1 (configuration not stated)	none (no result: CHX counter, Giardia FBPA inh, LmPK inhibitor, Shiga inhibitor)
COc1cccc(Cn2c(=O)c(-c3cn(C)c4ccccc34)nc3cncnc32)c1	none (no result: TbPYK inhibitor, CHX counter, LmPK inhibitor, Shiga inhibitor, Sm TGR block)
Cn1nc([N+](=O)[O-])c(C(C#N)c2nc3ccccc3n2C)c(Cl)c1=O (configuration not stated)	Sm TGR block 32µM
CCCCN(C)CCNC(=O)c1cn(C)c(=O)c2c1c1ccccc1n2C	Sm TGR block 45µM
O=C1CSC(=S)N1/N=C/c1ccc(C(F)(F)F)cc1	Giardia FBPA inh inconclusive, Sm TGR block inconclusive
CC(NC(=O)CN(C)S(=O)(=O)c1ccc(Br)s1)c1ccccc1 (configuration not stated)	CHX counter 36, Shiga inhibitor 84
Cc1ccc(NC(=O)CN(C)S(=O)(=O)c2ccc(Br)s2)cc1F	CHX counter 21, Shiga inhibitor 44
COc1cccc(NC(=O)CCC(=O)Nc2ccc3nc(N4CCOCC4)cc(C)c3c2)c1	CHX counter 37, Shiga inhibitor 81
Cc1c(C)c2c(OCC(=O)NCc3ccco3)cc3c(c2oc1=O)CCC(C)(C)O3	none
CCn1c(NCc2cccs2)nc2ccccc21	none
CCN1C(=O)CC(N2CCN(c3ccc(C(=O)c4ccccc4)cc3)CC2)C1=O (configuration not stated)	CHX counter 64, Shiga inhibitor 106
C=CCn1c(=O)/c(=C2/Sc3cc(OC)ccc3N2C)s/c1=C1\C(=O)N(CC)C(=S)N1C	CHX counter 21, Shiga inhibitor 53 (no result: TbPYK inhibitor)
CC1=CC(c2ccccc2)n2nc(N3C(=O)c4ccccc4C3=O)nc2N1 (configuration not stated)	Sm TGR block 35µM
O=C(NCc1cccs1)c1ccc(CSc2nc3ccncc3n2Cc2ccccc2)cc1	none (no result: CHX counter, Giardia FBPA inh, LmPK inhibitor, Shiga inhibitor)
O=C(Nc1ccccc1C(=O)NCCCN1CCOCC1)c1ccc(F)cc1	Sm TGR block 89µM (no result: Giardia FBPA inh)
COc1cccc2cc(C(=O)N3CCN(c4ccccn4)CC3)c(=O)oc12	CHX counter 32.0
O=C(Nc1ccc(F)c(Cl)c1)C1CCCN1S(=O)(=O)c1ccc(F)cc1 (configuration not stated)	none (no result: CHX counter, Giardia FBPA inh, LmPK inhibitor, Shiga inhibitor)
O=C(Nc1ccccc1)N(C1=NCCCCS1)c1ccccc1	CHX counter 24
COCCCNC(=O)CCC(=O)Nc1ccc2nc(N3CCOCC3)cc(C)c2c1	none
CCCCOC(=O)c1ccc(NC(=O)Cc2coc3ccc(C(C)C)cc23)cc1	none (no result: CHX counter, Giardia FBPA inh, LmPK inhibitor, Shiga inhibitor)
COc1cc(C)c(NC(=O)COc2ccc3c(c2)OCO3)cc1C	CHX counter 19.6, Shiga inhibitor 48.9
COc1cc(C(=O)Nc2nc3ccc(S(C)(=O)=O)cc3s2)cc(OC)c1C	Giardia FBPA inh inconclusive
C/C(=N\N=C(/N)SC1CC(=O)N(c2ccc(Br)cc2)C1=O)c1cccs1 (configuration not stated)	Sm TGR block 14µM
CC(C)C(=O)N1CCC1(C)C(=O)Nc1cccc(Oc2ccccc2)c1 (configuration not stated)	none (no result: CHX counter, Giardia FBPA inh, LmPK inhibitor, Shiga inhibitor, Sm TGR block)
O=[N+]([O-])c1ccc(-c2cnc[nH]2)cc1	CHX counter 26.2, Shiga inhibitor 52.7
O=C(NCCc1ccc(Cl)cc1)c1n[nH]c2ccccc12	Shiga inhibitor 40
COc1ccccc1N1CCN(/N=C/c2ccc(C(=O)O)cc2)CC1	CHX counter 48, Shiga inhibitor 154
CCOc1ccc(Nc2ncnc3c2cnn3-c2ccccc2)cc1	none
CCN(CC)S(=O)(=O)c1nnc(NC(=O)COc2ccc(C)cc2)s1	none (no result: CHX counter, Giardia FBPA inh, LmPK inhibitor, Shiga inhibitor)
Cc1cc(=O)oc2c3c(cc(OCC(=O)NCc4ccco4)c12)OC(C)(C)CC3	CHX counter 30, Shiga inhibitor 33
CCOC(=O)c1cc(-c2csc(COc3ccccc3Cl)n2)on1	none
CCn1c(SCc2cccc(C)c2)nnc1-c1ccccc1	none
Cc1ccc(-n2nc(-c3ccc(N)cc3)cc2N)cc1	CHX counter 32, Shiga inhibitor 61
COc1ccc(N2CCN(C(=O)Cn3c(-c4cccs4)cc4ccccc43)CC2)cc1	none (no result: CHX counter, Giardia FBPA inh, LmPK inhibitor, Shiga inhibitor)
O=C(CNC(=O)c1ccccc1Cl)c1ccccc1	CHX counter 50, Shiga inhibitor 65
Cc1cc(OCc2nc3ccccc3s2)ccc1N	CHX counter 59.4, Shiga inhibitor 111.7
C=CCNC(=O)Nc1ccc(F)cc1F	none
Cc1ccc(/C=N/NC(=O)c2ccccn2)o1	CHX counter 42, Shiga inhibitor 47
CC(C)(C)c1csc(NC(=O)CSC2=NCCS2)n1	none
COc1ccc(C2CC(c3ccccc3)=NN2c2ccc(C(N)=O)cc2)cc1 (configuration not stated)	none
O=C1CSC(=S)N1/N=C/C=C/c1ccccc1	Sm TGR block 15.8µM
O=C(c1cccc([N+](=O)[O-])c1)c1cc2ccccc2o1	none
COc1ccc(N2C(=O)NC(=O)C2=O)cc1	CHX counter 40, Giardia FBPA inh inconclusive
Cc1cc(C(c2nnnn2Cc2ccccc2)N2CCOCC2)c(C)n1-c1ccc2c(c1)OCO2 (configuration not stated)	CHX counter 18, Shiga inhibitor 42, Sm TGR block 10µM
NS(=O)(=O)c1ccc(N=Nc2ccc(=O)[nH]c2O)cc1	Giardia FBPA inh 5.6µM, Sm TGR block 22µM
Cc1[nH]c2ccccc2c1C(O)CN1CCN(c2cccc(C(F)(F)F)c2)CC1 (configuration not stated)	Sm TGR block 32µM
Cc1cccc(CNc2ncncc2-c2cccc(C#N)c2)c1	none (no result: TbPYK inhibitor, CHX counter, LmPK inhibitor, Shiga inhibitor, Sm TGR block)
Cc1ccc(Nc2cccccc2=O)cc1	CHX counter 15.6
NC(=O)c1ccc[n+](CC(=O)Nc2ccccc2C(=O)O)c1	none
Nc1nc(-c2ccc(Br)cc2)cs1	CHX counter 20, Shiga inhibitor 88
C/C(=N\NC(=O)c1ccc(Cn2cc([N+](=O)[O-])cn2)o1)c1cccc(NC(=O)C(C)C)c1	none
c1ccc2oc(-c3csc(NCC4CCCO4)n3)cc2c1 (configuration not stated)	CHX counter 30, Shiga inhibitor 74
CCCOC(=O)c1cccc(NC(=O)CSc2nnc3cc(C)c4ccccc4n23)c1	none (no result: CHX counter, Giardia FBPA inh, LmPK inhibitor, Shiga inhibitor)
Cc1nc2ccccc2c(=O)n1-c1ccc(F)cc1	none
CSCC(O)Cn1ncc2ccccc2c1=O (configuration not stated)	CHX counter 21
